± gives the standard deviation.
Test system: MILI (PIWIL2) piRISC loaded with L1MC piRNA (26 nt)
Assay: pre-steady-state target cleavage rate (min^-1); guide: L1MC piRNA 5'p-UAACUAAAUACUAUGCAAGCUGUAGG; MIWI and MILI are mouse PIWI proteins and EfPiwi is from a freshwater sponge; tags in brackets are library labels; higher = faster piRNA-guided slicing of the target
How it was run: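 Reactions were run for 0–8 or 0–960 min at 33 °C in HEPES–potassium acetate buffer, combining 1 nM active affinity-purified piRISC with one synthetic guide, […] transcribed, DNA-blocked target RNA library and, in some cases, 500 nM GTSF1 partner protein. Sequencing of uncleaved targets followed, with normalisation to depth and to weakly complementary targets. Three trials were pooled, k3 was capped at 0.0001 min^-1, and the pre-steady-state cleavage rate was taken from a burst-and-steady-state fit.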

[1] = auxiliary factor: 500 nM mouse GTSF1
[2] = auxiliary factor: none (no GTSF1)
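Also: 1 nM active piRISC with 0.1 nM target library at 33 °C single turnover.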

| Sequence | pre-steady-state target cleavage rate [1] | pre-steady-state target cleavage rate [2] |
| --- | --- | --- |
| UCCUGGAUGUGCUUGCAUAGUAAUUUAGUUA | 0.0286 ± 0.01 | 0.0056 ± 0.0026 |
| UCCUGGAUGUGGUUGCAUAGUAUUAAGUUA | 0.171 ± 0.048 | 0.00678 ± 0.0029 |
| UCCUGGAACAGCUGCAUAGUAUUUAGUUA | 0.279 ± 0.021 | 0.0069 ± 0.0026 |
| UCCUGGAUGUCGUUGCAUAGUAGUUAGUUA | 0.013 ± 0.0052 | 0.00511 ± 0.0031 |
| UCCUGGAACAGCAACCAUAGUAUUUAGUUA | 0.152 ± 0.018 | 0.00431 ± 0.0018 |
| UCCUGGAUGUGCUUGCUUAGUAUUUAGUAA | 0.0779 ± 0.014 | 0.00576 ± 0.0018 |
| UCCUGCUAGUCCUUGCAUAGUAUUUAGUAA | 0.0749 ± 0.018 | – |
| UCCUGGAUGUCGAAGCAUAGUAUUUAGUUA [g2:g16:cont:t1A] | 0.0359 ± 0.0067 | 0.00487 ± 0.0016 |
| UCCUGGAUGUGCUUGCAUUGUUUUUAGUUA | 0.00733 ± 0.005 | 0.00335 ± 0.0032 |
| UCCUGGAUGUCGAACCAUAGUAAAUAGUUA | – | < 0.0001 |
| UCCUGGAUGAGCUUGCAUACUAUUAAGUUA | 0.00607 ± 0.0038 | – |
| UCCUGGUACAGCAUGCAUAGUAUUUACUUA | 0.0914 ± 0.025 | 0.00419 ± 0.0038 |
| UCCUCCUACAGCUUGCAUAGUAUAAACAAA | 0.165 ± 0.043 | – |
| UCCUGGAUGUCCAUGCAUAGUAUUUUGUUA | 0.00776 ± 0.0045 | – |
| UCCUGGAUGUCCUUGCAUUGUUUUUAGUUA | 0.00791 ± 0.0055 | 0.00421 ± 0.0023 |
| UCCUGGAUGUCCUUGCAUUGUAUUUUGUUA | 0.0388 ± 0.013 | – |
| UCCUGGUACAGCUUGGAUAGUAUUUUGUUA | 0.0944 ± 0.022 | 0.00486 ± 0.0048 |
| UCCUGGAUGUCGAAGCGUAGUAUUUAGUUA | 0.00313 ± 0.0025 | – |
| UCCUGGUACAGCUUGCUAUGUAUUUAGUUA | 0.0246 ± 0.0085 | 0.00465 ± 0.0027 |
| UCCUGGUACAGGUUGCAUAGUAUAUAGUUA | 0.42 ± 0.089 | 0.00855 ± 0.0029 |
| UCCUGGAUGUCCUUGGAUAGUAUUAAGUUA | 0.207 ± 0.037 | 0.00484 ± 0.0024 |

| Sequence | pre-steady-state target cleavage rate [1] | pre-steady-state target cleavage rate [2] |
| --- | --- | --- |
| UCCUCCUACAGCUUGCAUAGUUAAAUCAAA [g10:g26:cont:t1A] | 0.0191 ± 0.0072 | – |
| UCCUGGAUCAGCUACCAUAGUAUUUACAAA | – | < 0.0001 |
| UCCUGGAACAGCUACCAUAGUAUUUAGUAA | 0.23 ± 0.028 | 0.00298 ± 0.0029 |
| UCCUGGAUCAGCAUGCAUAGUAUUUACUUA | 0.126 ± 0.016 | 0.00358 ± 0.0024 |
| UCCUGGAUCAGCUUGCUAAGUAUUUAGUUA | 0.0871 ± 0.012 | 0.0065 ± 0.0021 |
| UCCUGGAUGUGCUUGCAUAGUCAUUUAGUUA | 0.00678 ± 0.0044 | – |
| UCCUGGUUGUGCUUGCAUAGUAUUUACAAA | 0.00786 ± 0.0048 | – |
| UCCUGGAACAGCUUCCAUUGUAUUUAGUUA | 0.11 ± 0.019 | 0.00471 ± 0.0022 |
| UCCUGGAUGUCGUUGCAUAGUUAUUUAGUUA | 0.00477 ± 0.0039 | 0.00324 ± 0.003 |
| UCCUCCUACAGCUUGCUAGUAUUUAGUUA | 0.037 ± 0.013 | 0.00462 ± 0.0021 |
| UCCUGGAUGUCCUUGCAUAGUAAUUAGUUA | 0.111 ± 0.019 | 0.00618 ± 0.0018 |
| UCCUGCUACAGCUUGCAUUGUAUAUAGUUA | 0.194 ± 0.028 | 0.00483 ± 0.0018 |
| UCCUGGUACAGCUUGCAUCGUAUUUAGUUA | 0.0739 ± 0.014 | 0.00985 ± 0.0037 |
| UCCUGGAUCAGCUUGCAUUGUUUUUAGUUA | 0.0121 ± 0.0054 | 0.00431 ± 0.0023 |
| UCCUGGAUGAGCUUGCAUAGUAUAUAGUAA | 0.163 ± 0.039 | – |
| UCCUGGAUCAGCUUGCCUAGUAUUUAGUUA | 0.234 ± 0.015 | 0.00686 ± 0.0022 |
| UCCUCCUACAGCUUGCAUUGUAUUUACUUA | 0.145 ± 0.021 | 0.00286 ± 0.0022 |
| UCCUGGAUCAGCUUGGUAAGUAUUUAGUUA | 0.0316 ± 0.0076 | 0.00588 ± 0.0023 |
| UCCUGGAUGUGCUUGGUUAGUAUUUAGUUA | 0.0978 ± 0.017 | 0.01 ± 0.0025 |
| UCCUGGUACAGCUUGCUAGUAUUUAGUUA | 0.0128 ± 0.0057 | 0.00634 ± 0.002 |
| UCCUGGAUGUCGUCGCAUAGUAUUUAGUUA | 0.0893 ± 0.012 | 0.00436 ± 0.0024 |

| Sequence | pre-steady-state target cleavage rate [1] | pre-steady-state target cleavage rate [2] |
| --- | --- | --- |
| UCCUGGAUGUGCUUGCUUAGUUUUUAGUUA | 0.011 ± 0.0063 | 0.00656 ± 0.0028 |
| UCCUGGAUCAGCUUGCUUAGUAUUUUGUUA | 0.16 ± 0.015 | 0.00583 ± 0.0022 |
| UCCUGGAUGUGCUAGCAUAGUAAUUAGUUA | 0.0614 ± 0.011 | 0.00598 ± 0.0021 |
| UCCUGGAACAGCUUGGUAAGUAUUUAGUAA | 0.11 ± 0.017 | 0.00425 ± 0.0016 |
| UCCUGGUACAGCAUCCAUAGUAUUUAGUUA | 0.262 ± 0.077 | 0.00374 ± 0.0027 |
| UCCUGGAUGAGGUUGCAUAGUAUUAAGUUA | 0.0422 ± 0.018 | 0.00493 ± 0.0031 |
| UCCUGGAUGUCGAUGCAUAGUAUUUAGUCA | 0.111 ± 0.02 | 0.00347 ± 0.0027 |
| UCCUGGUACAGCAUGCUUAGUAUUUAGUUA | 0.208 ± 0.025 | 0.0118 ± 0.0026 |
| UCCUGGUACAGCUUGCAUGUAUUUAGUUA | 0.0383 ± 0.0075 | 0.00417 ± 0.0024 |
| UCCUGGAUGAGCUUGCAUAGUAUUUAGUAUA | 0.218 ± 0.028 | 0.00501 ± 0.0033 |
| UCCUGGAUGUGCUUGCAUAGUUAUUAGUUA | 0.00903 ± 0.0055 | 0.00639 ± 0.0025 |
| UCCUGGAUGUCCUUGGAUAGUAUUUAGUUA | 0.153 ± 0.021 | 0.00762 ± 0.0021 |
| UCCUGGAUGUCGUUGCAUAGUAUUUAGUUC [g2:g18:cont:t1C] | 0.0984 ± 0.01 | 0.00738 ± 0.0026 |
| UCCUGGUACAGCUUGCAUAGUAUUUCAGUUA | 0.21 ± 0.078 | 0.00397 ± 0.0039 |
| UCCUGGAUGAGCUUGCAUUGUAUAUAGUUA | 0.0992 ± 0.012 | 0.00388 ± 0.0029 |
| UCCUGGAUGUCGUUGCAUAGUAUUUAGUUUA | 0.178 ± 0.018 | 0.0103 ± 0.0039 |
| UCCUGGAUCAGCUUCCUUAGUAUUUAGUUA | 0.122 ± 0.018 | 0.00478 ± 0.0016 |
| UCCUCCAACAGCUUGCAUAGUAUAUAGUUA | 0.234 ± 0.027 | 0.0056 ± 0.0022 |
| UCCUGGAUCAGCUAGCAUUGUAUUUAGUUA | 0.107 ± 0.014 | 0.00287 ± 0.0024 |
| UCCUGGAUGAGCAAGCAUAGUAUUUAGUAA | 0.123 ± 0.018 | 0.00443 ± 0.0027 |
| UCCUGGAUGUCGAUGCAUAGUAAUUUAGUUA | 0.0247 ± 0.008 | 0.00496 ± 0.0023 |
